# Laboratory results from the supplement of paper PMC7411054.
# Where a name gives a salt, the structure may show the parent alone.
# Assays:
# Details in all cases: treatment time: 24 h
# HepG2-ACTB-RAB5A = assay: lowest phenotypically active concentration; higher = less potent
# How it was run: (§1)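 Two criteria together defined phenotypic activity: deviation and reproducibility. Deviation meant ≥3 of 4 wells beyond the 95th percentile of Euclidean distances in solvent control wells, and reproducibility meant a median replicate Pearson correlation above the 95th percentile of non-replicates. Wells had been treated for 24 h at 0.3, 1, 3 or 9 µM in fifteen gene-edited A549, HepG2 and WPMY1 reporter lines before live imaging.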
# HepG2-CANX-COX4 = assay: as above
# How it was run: as §1
# HepG2-GM130-SQSTM1 = assay: as above
# How it was run: as §1
# HepG2-TUBA1B-RELA = assay: as above
# How it was run: as §1
# WPMY1-ACTB-RAB5A [1] = assay: as above
# How it was run: as §1
# WPMY1-CANX-COX4 = assay: as above
# How it was run: as §1
# WPMY1-GM130-SQSTM1 = assay: as above
# How it was run: as §1
# WPMY1-TP53BP1-CLTA = assay: as above
# How it was run: as §1
# WPMY1-TUBA1B-RELA = assay: as above
# How it was run: as §1
# WPMY1-ACTB-RAB5A [2] = assay: phenotypically active (imaging signature differs from DMSO and reproducible) at any of 0.3-9 uM (binary (1 = active, 0 = inactive)); higher = active
# How it was run: as §1
SMILES,lowest phenotypically active concentration (HepG2-ACTB-RAB5A) [µM],lowest phenotypically active concentration (HepG2-CANX-COX4) [µM],lowest phenotypically active concentration (HepG2-GM130-SQSTM1) [µM],lowest phenotypically active concentration (HepG2-TUBA1B-RELA) [µM],lowest phenotypically active concentration (WPMY1-ACTB-RAB5A [1]) [µM],lowest phenotypically active concentration (WPMY1-CANX-COX4) [µM],lowest phenotypically active concentration (WPMY1-GM130-SQSTM1) [µM],lowest phenotypically active concentration (WPMY1-TP53BP1-CLTA) [µM],lowest phenotypically active concentration (WPMY1-TUBA1B-RELA) [µM],phenotypically active (WPMY1-ACTB-RAB5A [2])
NC(=O)Nc1cc(-c2cccc(F)c2)sc1C(=O)N[C@H]1CCCNC1 [AZD 7762 hydrochloride],≤ 0.3,1,≤ 0.3,≤ 0.3,≤ 0.3,≤ 0.3,1,≤ 0.3,≤ 0.3,1 (active)
CC(=C/[C@@H](C)C(=O)c1ccc(N(C)C)cc1)/C=C/C(=O)NO [Trichostatin A],≤ 0.3,≤ 0.3,≤ 0.3,≤ 0.3,≤ 0.3,≤ 0.3,≤ 0.3,≤ 0.3,≤ 0.3,1 (active)
Nc1nccc2c1ncn2[C@@H]1C=C(CO)[C@@H](O)[C@H]1O [3-Deazaneplanocin A hydrochloride],1,≤ 0.3,1,1,1,1,1,3,1,1 (active)
COc1ccccc1S(=O)(=O)Nc1ccc2c(c1)CN(C)C(=O)N2,1,3,3,3,3,3,3,9,3,1 (active)
COc1ccc(S(=O)(=O)Nc2cccnc2Nc2ccc(O)cc2)cc1,1,1,1,1,≤ 0.3,≤ 0.3,1,≤ 0.3,≤ 0.3,1 (active)
C[C@@H](Oc1cc(-n2cnc3ccc(CN4CCN(C)CC4)cc32)sc1C(N)=O)c1ccccc1C(F)(F)F,≤ 0.3,≤ 0.3,≤ 0.3,≤ 0.3,≤ 0.3,3,≤ 0.3,≤ 0.3,≤ 0.3,1 (active)
COc1cc(/C=C/C(=O)N2CCC=CC2=O)cc(OC)c1OC [Piperlongumine],3,3,3,3,9,9,3,9,9,1 (active)
Cc1n[nH]c2ccc(-c3cncc(OC[C@@H](N)Cc4ccccc4)c3)cc12,≤ 0.3,≤ 0.3,≤ 0.3,≤ 0.3,≤ 0.3,≤ 0.3,≤ 0.3,≤ 0.3,≤ 0.3,1 (active)
CC(C)c1cc(-c2n[nH]c(=O)n2-c2ccc3c(ccn3C)c2)c(O)cc1O [ganetespib],≤ 0.3,≤ 0.3,≤ 0.3,≤ 0.3,≤ 0.3,≤ 0.3,≤ 0.3,≤ 0.3,≤ 0.3,1 (active)
C=C1CN(Cc2ccc(C(=O)Nc3ccccc3N)cc2)C(=O)c2ccccc21,≤ 0.3,≤ 0.3,1,1,≤ 0.3,≤ 0.3,≤ 0.3,≤ 0.3,3,1 (active)
COc1cc(C(=O)NC2CCN(C)CC2)c(F)cc1Nc1ncc2c(n1)N(C1CCCC1)CC(F)(F)C(=O)N2C [TAK 960 hydrochloride],≤ 0.3,≤ 0.3,≤ 0.3,≤ 0.3,≤ 0.3,1,≤ 0.3,≤ 0.3,≤ 0.3,1 (active)
COc1ccc(S(=O)(=O)N(CCO)c2ccccc2CN(C)C/C=C/c2ccc(Cl)cc2)cc1,9,3,9,9,9,9,9,9,9,1 (active)
Cc1nc(Nc2ncc(C(=O)Nc3c(C)cccc3Cl)s2)cc(N2CCN(CCO)CC2)n1 [dasatinib],≤ 0.3,≤ 0.3,≤ 0.3,≤ 0.3,≤ 0.3,≤ 0.3,≤ 0.3,≤ 0.3,≤ 0.3,1 (active)
O=C(Nc1cccc(Cl)c1)Nc1ncc(CCNc2ncnc3ccsc23)s1 [SNS 314 mesylate],≤ 0.3,≤ 0.3,≤ 0.3,≤ 0.3,≤ 0.3,≤ 0.3,≤ 0.3,≤ 0.3,≤ 0.3,1 (active)
CCN(CC)c1ccc(/C=N/NC(=O)c2ccncc2)c(O)c1,≤ 0.3,≤ 0.3,≤ 0.3,1,≤ 0.3,≤ 0.3,≤ 0.3,≤ 0.3,1,1 (active)
COc1ccccc1-c1c[nH]c2ncc(-c3cncc(C(=O)N(C)C)c3)cc12,≤ 0.3,≤ 0.3,≤ 0.3,≤ 0.3,≤ 0.3,≤ 0.3,≤ 0.3,≤ 0.3,3,1 (active)
COc1ccc(C[C@H](N)C(=O)N[C@H]2[C@@H](O)[C@H](n3cnc4c(N(C)C)ncnc43)O[C@@H]2CO)cc1 [Puromycin dihydrochloride],≤ 0.3,≤ 0.3,≤ 0.3,≤ 0.3,≤ 0.3,1,≤ 0.3,1,1,1 (active)
O=C(CCCc1ccc(-c2ccccc2F)cc1)Nc1ccc(O)cc1,3,3,3,3,1,1,1,1,1,1 (active)
O=C(NCc1cccc(O)c1)Nc1nc(-c2ccncc2)cs1 [RKI 1447 dihydrochloride],≤ 0.3,≤ 0.3,≤ 0.3,≤ 0.3,≤ 0.3,≤ 0.3,≤ 0.3,≤ 0.3,≤ 0.3,1 (active)
